# Measured values as given in PubChem BioAssay (EPA / NIEHS).
# Inconclusive results are not listed. Activity calls are given as the source filed them. The calls were made as follows: active = hit-call score of the fitted dose curve at least 0.9, where 1 is the maximum; inconclusive = response in the unintended direction; inactive = score below 0.9.
# Assay: ACEA_ER_AUC_viability: ACEA Biosciences xCELLigence Real-Time Cell Analysis on Estrogen Receptor Agonism for Viability (AID 2283782);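 also: continuous compound exposure with impedance area under curve over 80 h; hit means loss of impedance signal meaning reduced cell growth or viability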
# Procedure, shortened: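 T-47D; phenol red-free RPMI1640 + 10% CS-FBS; 8 conc., 1:4 serial, max 100 uM final, ≤0.5% DMSO; n = 2; continuous exposure; impedance monitored to 80 h post-dose; AUC vs DMSO.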
Compound,outcome,AC50
Cn1[nH]nnc1=S,inactive,
C/C(=N\NC(=O)Nc1cc(F)cc(F)c1)c1ncccc1C(=O)O,inactive,
Cc1ccc(C(=O)Cl)cc1,inactive,
CC(C)(C)c1ccccc1OP(=O)(Oc1ccccc1)Oc1ccccc1,inactive,
CNC(=O)Oc1ccc(N(C)C)c(C)c1,,39.7 µM (active)
Oc1ccccc1Br,inactive,
COP(=O)(O)OC,inactive,
CC(Cl)CN(C)C (configuration not stated),,34.9 µM (active)
CC(O)C(F)(F)C(F)(F)F (configuration not stated),inactive,
CCOP(=S)(OCC)SCn1nnc2ccccc2c1=O,inactive,
Cc1ccc2c(c1N)C(=O)c1ccccc1C2=O,inactive,
CCN(CC)C1CCCCC1,inactive,
CCOP(=S)(OCC)SCSc1ccc(Cl)cc1,,27.9 µM (active)
FC(F)(F)C(F)(C(F)(F)F)C(F)(F)C(F)(F)CC1CO1 (configuration not stated),inactive,
Cc1c([N+](=O)[O-])cc2c(c1[N+](=O)[O-])C(C)(C)CC2(C)C,,82.3 µM (active)
O=S(=O)(F)C(F)(F)C(F)(F)C(F)(F)C(F)(F)C(F)(F)C(F)(F)C(F)(F)C(F)(F)F,inactive,

Compound,outcome,AC50
COP(=O)(CCC(=O)NCO)OC,,56.8 µM (active)
N#C/C=C/c1ccccc1,,50 µM (active)
NNC(N)=S,inactive,
Nc1ccc([N+](=O)[O-])cc1Cl,inactive,
COC(=O)C(F)(F)C(F)(F)OC(F)(C(F)(F)F)C(F)(F)OC(F)=C(F)F (configuration not stated),inactive,
OCC(F)(F)OC(F)(F)C(F)(F)OC(F)(F)C(F)(F)OC(F)(F)CO,,137 µM (active)
C=CC(=O)OCC(F)(F)C(F)F,inactive,
N#Cc1ccc(O)cc1,inactive,
O=C(O)C(F)(F)OC(F)(F)C(F)(F)OC(F)(F)C(=O)O,inactive,
Nc1ccc(Sc2ccc(N)cc2)cc1,inactive,
CC(O)C#N (configuration not stated),,50 µM (active)
CC(C)Nc1ccc(Nc2ccccc2)cc1,,18 µM (active)
CCOP(=S)(OCC)SCS(=O)(=O)CC,inactive,
ClC(Cl)=C(c1ccc(Cl)cc1)c1ccccc1Cl,inactive,
CC1=C(C(=O)Nc2ccccc2)S(=O)(=O)CCO1,,28.6 µM (active)
Cc1cc(C)c(C(=O)P(=O)(c2ccccc2)c2ccccc2)c(C)c1,,73.1 µM (active)
